This passage reports growth inhibition results from PubChem BioAssay (NCI).

About 79,000 compounds went through this panel and 15% of them were active in at least one assay; those are over-represented in the sample as a whole. The source made the active and inactive calls. Cut-off read from the data, not from the text of the source: active = growth inhibition above about 70%; inactive = the rest.

A short description of this experiment: NCI Yeast Anticancer Drug Screen. Data for the mlh1 rad18 strain (AID 175). Particulars: S. cerevisiae mlh1 rad18 strain growth inhibition; at 50.0 µM; active compounds read high. In a few lines: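 Growth inhibition of the yeast strain was measured after compound exposure and expressed relative to vehicle-treated controls. The strain carries defined defects in DNA damage repair.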
As for `Oc1ccc2nccnc2c1`, the growth inhibition is 13.1% (inactive). Then `CCC1(COC(NC(=O)c2ccccc2)(C(F)(F)F)C(F)(F)F)COC1`, with 7.05% (inactive). Then `CCOC(=O)CC1(O)Oc2cc3c(cc2C(c2cc(OC)c(OC)c(OC)c2)C1C(=O)OCC)OCO3` (stereo not given), with 10.2% (inactive). Then `CC(=O)/C(C)=C\C1C(C)=CCCC1(C)C` (stereo not given), with -5.85% (inactive); and `C1=CC2CCC1C1CSCC21` (stereo not given), with -12.7% (inactive); and `Nc1nc2ncc(=O)[nH]c2c(=O)[nH]1`, with -8.4% (inactive).

`COc1ccc2c(c1)OC(OC)(c1ccc(OC)c(OC)c1)C(O)(OC)C2=O` (stereo not given): the growth inhibition was 29% (inactive). On to `COC(=O)C1C(C)C1c1ccc2c(c1)OCO2` (stereo not given), for which the growth inhibition was -25.5% (inactive).

Take `CSc1nc2c(cnn2C)c(=O)[nH]1`: the growth inhibition is 24.6% (inactive). Then `O=C(Nc1ccc(F)cc1)Nc1ccc(I)cc1`, with 8.95% (inactive); and `CN(C)c1ccc(/C=N/N=C2\C(=O)Nc3c(Cl)cc(Cl)cc32)cc1`, with 78.8% (active). As to `O=C(Nc1cc(-c2ccccc2)nn1-c1ccccc1)c1ccc(Cl)cc1`, the growth inhibition was -9.65% (inactive).

Regarding `O=C(O)c1cnc2cc3c(cc2c1Nc1cccc(Cl)c1)OCO3`, the growth inhibition is -12.6% (inactive).

On to `O=C(NCCN1CCOCC1)c1ccc(C(=O)NCCN2CCOCC2)cc1`, for which the growth inhibition was 33.9% (inactive). Regarding `OCC1NC(COC2OC(CO)C(O)C(O)C2O)C(O)C(O)C1O` (stereo not given), the growth inhibition is -6.25% (inactive). Then `CC(C)Sc1nc(NC(=O)N(C)N=O)cc(=O)[nH]1`, with -32.1% (inactive); and `S=C(S)NCCCn1ccnc1`, with -0.8% (inactive).

With `C=Cc1ccc(C[n+]2cccc(C(N)=O)c2)cc1`, the growth inhibition was -35.9% (inactive). In the case of `NC1=C(O)/C(=N/NS(=O)(=O)c2ccccc2)C(c2cccc(Cl)c2)O1` (stereo not given), the growth inhibition was 21.7% (inactive). Then `O=C1O/C(=C(\Br)c2cccc3ccccc23)c2ccccc21`, with -18.3% (inactive). Then `O=C1c2cccc3cccc(c23)C(=O)N1C(Cc1ccccc1)c1ccccc1` (stereo not given), with -31.1% (inactive). Then `CC(=O)Nc1ccc(/C=C/C(=O)c2sc(-c3cccnc3)nc2C)cc1`, with 29.3% (inactive); and `O=S(=O)(c1ccc(Br)cc1)N1CCN(S(=O)(=O)c2ccc(Br)cc2)CC1`, with -10.1% (inactive); and `Cc1nc2nc[nH]n2c1N=Nc1ccccc1`, with 9.5% (inactive). `CCOc1ccc(C(C)(CC)c2cc3c(cc2OC)OCO3)cc1` (stereo not given): the growth inhibition was 3.85% (inactive). Then `O=C1C(O)=C(Br)C(=O)C(O)=C1Br`, with 11.6% (inactive). Then `CCOC(=O)C(CC(c1ccc2c(c1)OCO2)C(C(=O)N(C(C)C)C(C)C)[N+](=O)[O-])C(=O)OCC` (stereo not given), with 26.4% (inactive); and `OC(CBr)c1cc(-c2ccccc2)nc2c(Cl)cc(Cl)cc12` (stereo not given), with 50.8% (inactive); and `COC1CC(NC(C)=O)C2OC(c3ccccc3)OCC2O1` (stereo not given), with 4.45% (inactive). Then `COc1cc2c(c(OC)c1OC)-c1ccc(OC)c(=O)cc1C(NC(=O)CCCCCNc1ccc(N=[N+]=[N-])cc1[N+](=O)[O-])CC2` (stereo not given), with 84.3% (active); and `CC1(C)N=C(N)N=C(N)N1c1ccc(CCCCc2ccccc2)cc1`, with 46.1% (inactive); and `Cn1c(=O)c(C(=O)NC23CC4CC(CC(C4)C2)C3)c(O)c2ccccc21`, with -19.9% (inactive). `NC(=O)C1CCCCC1C(=O)O` (stereo not given): the growth inhibition was 14.8% (inactive). Then `Cc1ccncc1.[O]=[Ge].[O]=[Ge].[O]=[Ge].[O]=[Ge].[O]=[Ge].[O]=[Ge][OH].[O]=[Ge][OH]`, with -30.1% (inactive). For the molecule `CCCCCCCCCCCCSC(=O)CCC(=O)O`, the growth inhibition is 10.1% (inactive). Then `CS(=O)(=O)OCC(CCl)(CCl)CCl`, with -0.8% (inactive); and `Oc1ccc(Br)cc1C(=S)N1CCOCC1`, with 37.2% (inactive); and `CCCCCCCCCCC(C(=O)O)C1(C(=O)O)CCC(=O)O1` (stereo not given), with -5.25% (inactive). With `COc1ccc(C=O)c(C(=O)O)c1OC`, the growth inhibition is -3.7% (inactive). Then `c1ccc(CCC2OCC(c3ccccc3)O2)cc1` (stereo not given), with -2.05% (inactive).
